Active and inactive are the calls of the source. The calls were made as follows: active = hit-call score of the fitted dose curve at least 0.9, where 1 is the maximum; inactive = score below 0.9.
Experiments:
Details in all cases: mRNA level, 48 h; actives raise or lower the signal
[1] = read-out: Glutathione S-transferase M3 (GSTM3), GSTM3 (gene 2947); test: LTEA_HepaRG_GSTM3: Life Technologies and Expression Analysis (LTEA) Assay for Glutathione S-transferase M3 (GSTM3) using HepaRG (AID 2283501)
In short: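 GSTM3 transcript levels came from Fluidigm TaqMan qRT-PCR normalized to three housekeeping genes, fitted in both directions against DMSO. HepaRG cultures received chemicals for 48 h in serum-free induction medium (0.5% DMSO), 8 half-log concentrations up to 100 uM, duplicate.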

[2] = read-out: Heat shock 70 kDa protein 1 (HSPA1A), gene 3303; test: LTEA_HepaRG_HSPA1A: Life Technologies and Expression Analysis (LTEA) Assay for Heat shock 70 kDa protein 1 (HSPA1A) using HepaRG (AID 2283502)
In short: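 HSPA1A induction in human HepaRG liver cells is measured after 48 h of chemical treatment (100 uM maximum, 0.5% DMSO vehicle). Expression comes from qRT-PCR normalized to endogenous controls.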

[3] = read-out: Hypoxia-inducible factor 1-alpha (Homo sapiens) (UniProt Q16665); test: LTEA_HepaRG_HIF1A: Life Technologies and Expression Analysis (LTEA) Assay for Hypoxia-inducible factor 1 (HIF1A) Trancription factor using HepaRG (AID 2283503)
In short: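 HepaRG, 48 h exposure, 8-pt half-log series from 100 uM, 0.5% DMSO vehicle, duplicates. Readout: HIF1A transcript by qRT-PCR (Fluidigm array), housekeeping-normalised. Bidirectional curve fit vs DMSO baseline.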

[4] = read-out: 3-Hydroxy-3-Methylglutaryl-CoA Synthase 2 (HMGCS2), HMGCS2 (gene 3158); test: LTEA_HepaRG_HMGCS2: Life Technologies and Expression Analysis (LTEA) Assay for 3-Hydroxy-3-Methylglutaryl-CoA Synthase 2 (HMGCS2) using HepaRG (AID 2283504)
In short: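 Readout is HMGCS2 transcript by qRT-PCR, housekeeping-normalised (ACTB/GAPDH/POLR2A) and fitted bidirectionally against 0.5% DMSO. Differentiated HepaRG cells received chemicals 48 h, duplicate wells, eight half-log concentrations topping at 100 uM.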

[5] = read-out: HGF (gene 3082); test: LTEA_HepaRG_HGF: Life Technologies and Expression Analysis (LTEA) Assay for Hepatocyte Growth Facto (HGF) using HepaRG (AID 2283505)
In short: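 HGF transcript was quantified by TaqMan qRT-PCR against three housekeeping genes after 48 h treatment of HepaRG cells. Exposure ran in duplicate over eight half-log steps topping at 100 uM in 0.5% DMSO vehicle.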

[6] = read-out: Insulin Like Growth Factor 1 (IGF1), IGF1 (gene 3479); test: LTEA_HepaRG_IGF1: Life Technologies and Expression Analysis (LTEA) Assay for Insulin Like Growth Factor 1 (IGF1) using HepaRG (AID 2283506)
In short: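 Using human HepaRG liver cells, IGF1 transcript induction or suppression is measured 48 h after dosing across eight concentrations capped at 100 uM. Values derive from bidirectional concentration-response fitting with DMSO as baseline.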

[7] = read-out: Intercellular Adhesion Molecule 1 (ICAM1), ICAM1 (gene 3383); test: LTEA_HepaRG_ICAM1: Life Technologies and Expression Analysis (LTEA) Assay for Intercellular Adhesion Molecule 1 (ICAM1) using HepaRG (AID 2283507)
In short: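 ICAM1 transcript levels measured by qRT-PCR, normalized to three housekeeping genes (ACTB, GAPDH, POLR2A), after 48 h chemical exposure of HepaRG cells. Duplicate eight-point half-log series from 100 uM in 0.5% DMSO; gain or loss fitted against vehicle.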

[8] = read-out: Insulin-like growth factor-binding protein 1 (IGFBP1), IGFBP1 (gene 3484); test: LTEA_HepaRG_IGFBP1: Life Technologies and Expression Analysis (LTEA) Assay for Insulin-like growth factor-binding protein 1 (IGFBP1) using HepaRG (AID 2283508)
In short: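 Read-out is qRT-PCR transcript level normalized to three housekeeping genes, fitted in both directions against 0.5% DMSO. Differentiated HepaRG cells received eight half-log concentrations (top 100 uM) in duplicate for 48 h in serum-free induction medium.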

[9] = read-out: Interleukin 6 (IL6), IL6 (gene 3569); test: LTEA_HepaRG_IL6: Life Technologies and Expression Analysis (LTEA) Assay for Interleukin 6 (IL6) using HepaRG (AID 2283509)
In short: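 Differentiated human HepaRG cells, plated 48 h then switched to serum-free induction medium, were exposed in duplicate for 48 h to eight half-log concentrations up to 100 uM in 0.5% DMSO. IL6 mRNA measured by qRT-PCR, normalized to ACTB/GAPDH/POLR2A.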

[10] = read-out: Interleukin 6 Receptor (IL6R), IL6R (gene 3570); test: LTEA_HepaRG_IL6R: Life Technologies and Expression Analysis (LTEA) Assay for Interleukin 6 Receptor (IL6R) using HepaRG (AID 2283510)
In short: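 Concentration-response in human liver HepaRG cells: eight concentrations from 100 uM downward by half-logs, 48 h exposure, 0.5% DMSO vehicle. IL6R mRNA change measured by qRT-PCR and fitted in both directions relative to vehicle.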

Hypoxia-inducible factor 1-alpha (Homo sapiens), sequence (Q16665 whole entry, looked up): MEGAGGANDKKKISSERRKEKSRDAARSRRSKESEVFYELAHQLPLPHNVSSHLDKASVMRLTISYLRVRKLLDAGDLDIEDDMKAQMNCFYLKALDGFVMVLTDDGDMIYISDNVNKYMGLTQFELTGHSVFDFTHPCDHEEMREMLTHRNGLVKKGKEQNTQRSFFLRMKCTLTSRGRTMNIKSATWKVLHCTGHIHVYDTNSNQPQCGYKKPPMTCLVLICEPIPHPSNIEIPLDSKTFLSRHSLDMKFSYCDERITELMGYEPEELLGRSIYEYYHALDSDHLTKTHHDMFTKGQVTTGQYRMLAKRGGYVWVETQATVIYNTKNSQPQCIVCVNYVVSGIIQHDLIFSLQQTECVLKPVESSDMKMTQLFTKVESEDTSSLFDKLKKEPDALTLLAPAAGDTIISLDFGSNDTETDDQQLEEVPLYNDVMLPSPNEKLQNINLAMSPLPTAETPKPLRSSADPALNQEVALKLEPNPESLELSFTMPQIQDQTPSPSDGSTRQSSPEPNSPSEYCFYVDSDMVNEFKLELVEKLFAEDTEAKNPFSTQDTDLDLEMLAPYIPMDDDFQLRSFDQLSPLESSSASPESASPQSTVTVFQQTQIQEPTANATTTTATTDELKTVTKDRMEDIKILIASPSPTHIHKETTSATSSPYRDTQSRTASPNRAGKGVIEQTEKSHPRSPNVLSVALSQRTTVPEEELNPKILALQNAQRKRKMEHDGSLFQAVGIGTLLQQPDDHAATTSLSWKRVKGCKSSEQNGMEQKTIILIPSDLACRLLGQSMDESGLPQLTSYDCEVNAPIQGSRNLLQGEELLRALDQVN

SMILES	outcome [1]	outcome [2]	outcome [3]	outcome [4]	outcome [5]	outcome [6]	outcome [7]	outcome [8]	outcome [9]	outcome [10]	AC50 [4]	AC50 [6]	AC50 [8]	AC50 [10]	AC50 [7]	AC50 [9]	AC50 [2]	AC50 [3]
S=c1[nH]c2ccccc2s1	inactive	inactive	inactive	inactive	inactive	inactive	inactive	inactive	inactive	inactive								
NCCOCCOCCN	inactive	inactive	inactive	inactive	inactive	inactive	inactive	inactive	inactive	inactive								
CC(C)c1cccc(C(C)C)c1NC(=O)NS(=O)(=O)c1cc(C(C)(C)O)co1	inactive	inactive	inactive		inactive		inactive	inactive	inactive	inactive	62 µM (active)	50 µM (active)						
O=C(NS(=O)(=O)/C=C/c1cccs1)c1ccc(F)cc1Br	inactive	inactive	inactive		inactive		inactive	inactive	inactive	inactive	71 µM (active)	31.1 µM (active)						
CCCCc1nc2cccnc2n1Cc1ccc(-c2ccccc2-c2nnn[nH]2)cc1	inactive	inactive	inactive	inactive	inactive		inactive	inactive	inactive	inactive		50 µM (active)						
COc1ccc(C(=O)Nc2nc3ccccc3c(NCc3ccccc3)c2C#N)cc1	inactive	inactive	inactive	inactive	inactive		inactive		inactive			13.4 µM (active)	17.9 µM (active)	4.44 µM (active)				
CCN(CC)CCOc1ccc(C(=C(Cl)c2ccccc2)c2ccccc2)cc1	inactive	inactive	inactive		inactive					inactive	29.2 µM (active)	13.3 µM (active)	61.2 µM (active)		77.1 µM (active)	81.8 µM (active)		
CN(C)CCCN(C)CCCN(C)C	inactive	inactive	inactive	inactive	inactive	inactive	inactive	inactive	inactive	inactive								
C#CC(O)C(CC)CCCC (stereo unspecified)	inactive	inactive	inactive	inactive	inactive	inactive	inactive	inactive	inactive	inactive								
O=C(O)CC(O)(CC(=O)O)C(=O)O	inactive	inactive	inactive	inactive		inactive	inactive	inactive	inactive	inactive								
O=C1c2c(O)cccc2Cc2cccc(O)c21	inactive	inactive	inactive	inactive		inactive	inactive	inactive	inactive	inactive								
Cc1c(C)c2c(c(C)c1O)CCC(C)(COc1ccc(CC3SC(=O)NC3=O)cc1)O2 (stereo unspecified)	inactive			inactive	inactive		inactive					68.5 µM (active)	50 µM (active)	92.9 µM (active)		88.2 µM (active)	50 µM (active)	66.8 µM (active)
O=C(O)c1[nH]n(-c2ccc(S(=O)(=O)O)cc2)c(=O)c1N=Nc1ccc(S(=O)(=O)O)cc1	inactive	inactive	inactive	inactive		inactive	inactive	inactive	inactive	inactive								
O=C1O[C@H]([C@H](O)CO)C(O)=C1O	inactive	inactive	inactive	inactive	inactive	inactive	inactive	inactive	inactive	inactive								
CN(C)C(=O)NC1(c2ccccc2)CCN(CCC[C@]2(c3ccc(Cl)c(Cl)c3)CCCN(C(=O)c3ccccc3)C2)CC1	inactive		inactive	inactive								16.4 µM (active)	18.2 µM (active)	17.2 µM (active)	20.1 µM (active)	22.7 µM (active)	20.5 µM (active)	
O=C(O)c1cccnc1	inactive	inactive	inactive	inactive		inactive	inactive	inactive	inactive	inactive								
CCCC[C@H]1CN(CC2CCOCC2)C(=O)OC12CCN(C1(C)CCN(C(=O)c3c(C)ncnc3C)CC1)CC2	inactive	inactive	inactive	inactive		inactive	inactive	inactive	inactive	inactive								
C=CCc1ccc(OC)c(OC)c1	inactive	inactive	inactive	inactive		inactive	inactive	inactive	inactive	inactive								
OCC(CO)n1cnc(-c2ccc(F)cc2)c1-c1ccnc(Oc2ccccc2)n1	inactive		inactive	inactive	inactive	inactive	inactive	inactive	inactive	inactive							37 µM (active)	
CC(C)c1cccc(C(C)C)c1	inactive	inactive	inactive	inactive		inactive	inactive	inactive	inactive	inactive								
COc1ccc(OC(F)(F)F)cc1CN[C@H]1CCCN[C@H]1c1ccccc1	inactive		inactive			inactive				inactive	78.8 µM (active)		71.7 µM (active)		75.7 µM (active)	82.9 µM (active)	73.3 µM (active)	

Reference: PubChem BioAssay (EPA / NIEHS)
